Compounds without any hit were thinned out: in the full panel of roughly 79,000, 15% have a hit. A number with no mark means an inactive call. Calls of active or inactive are those of the source. No stated cut-off is given here; in the data, active means growth inhibition above about 70%; inactive means the rest. Residues, ends and D or L forms follow the SMILES beside them. *: point of attachment. Fmoc = O=C(OCC1c2ccccc2-c2ccccc21)*; Boc = CC(C)(C)OC(=O)*
Test: NCI Yeast Anticancer Drug Screen. Data for the wt2 strain (AID 169);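 further: 0% = growth of vehicle-treated yeast cultures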
Settings: S. cerevisiae wt2 strain growth inhibition; at 33.0 µM; hits give high values
Procedure, shortened: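 Genetically defined yeast strains from a DNA-repair/cell-cycle panel were used. Compound-exposed yeast growth was measured, and the inhibition was calculated relative to vehicle treatment.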
In the case of `CC(C)C(=O)CC(Sc1ccc(N)cc1)c1ccccc1` (stereo not drawn), the growth inhibition is reported as 47%. For `CC(C)OP(=O)(OC(C)C)/C(Cl)=N/Nc1ccc([N+](=O)[O-])cc1`, the growth inhibition was 71% (active). In the case of `O=[N+]([O-])c1cc(Cl)ccc1S(=O)(=O)c1ccc(Cl)cc1[N+](=O)[O-]`, the growth inhibition is reported as 88% (active). In the case of `CCCCCCNCCCNc1c2cc(OC)ccc2nc2cccc([N+](=O)[O-])c12`, the growth inhibition is reported as 81% (active). With `N#CCC(=O)N/N=C(\c1ccccc1)C(c1ccccc1)C1(O)C(=O)Nc2c(Cl)ccc(Cl)c21` (stereo not drawn) the growth inhibition was -3%. Work on `CN(C)CCNCCCNc1c2ccccc2nc2cccc([N+](=O)[O-])c12` yielded a growth inhibition of 33%. For `CCC[CH2][Ge]([CH2]CCC)([CH2]CCC)[O]C(=O)C(O)c1ccccc1` (stereo not drawn), the growth inhibition was 81% (active). `COc1ccc(-c2cc(-c3cc(C)cc(Cl)c3O)nc3[nH]c(=S)[nH]c(=S)c23)cc1` showed a growth inhibition of 6%. In the case of `O=[N+]([O-])c1ccc(/C=C\c2ccc3c(c2)OCO3)c([N+](=O)[O-])c1`, the growth inhibition is reported as 8%. With `O=C1c2ccccc2N2OC3(N4CCCC4)CCCCC3C12c1ccccc1` (stereo not drawn) the growth inhibition was -8%. `CC(C)OC(=O)NNc1cc(Cl)ccc1Cl` gave a growth inhibition of 29%. With `Cc1oc2ccccc2c(=O)c1Cn1nnc2ccccc21` the growth inhibition was 0%. In the case of `CC1(C)OC(=O)C(=Cc2ccc([N+](=O)[O-])s2)C(=O)O1`, the growth inhibition is reported as 62%. `CCN(CC)CCCNc1ccc([N+](=O)[O-])c2nc3ccc(OC)cc3c(NCCCN(CC)CC)c12` gave a growth inhibition of -1%. With `COc1cccc(/C=C2\S/C(=N/Nc3nc(-c4ccc([N+](=O)[O-])cc4)cs3)NC2=O)c1O` the growth inhibition was 94% (active). For `OC(Cc1cccc2ccccc12)CN1CCC(c2ccccc2)CC1` (stereo not drawn), the growth inhibition was 84% (active). For `C1=CCN([B-](c2ccccc2)[C+]2CCCCC2)C=C1`, the growth inhibition was 94% (active). In the case of `O=[N+]([O-])c1cc[n+]([O-])c(Cl)c1`, the growth inhibition is reported as 99% (active). Work on `CCCNC(=O)OCc1c(COC(=O)NCCC)c(-c2ccc(Cl)c(Cl)c2)n2c1CCC2` yielded a growth inhibition of -21%. With `CC1(C)CC(=O)C(C(=O)Nc2cccs2)=C(O)C1` the growth inhibition was 60%. Work on `O=C(NO)c1coc2ccccc2c1=O` yielded a growth inhibition of -3%. With `COc1ccc(C(C)c2cc3c(cc2OCC(C)=O)OCO3)cc1` (stereo not drawn) the growth inhibition was -6%. In the case of `CCS(=O)(=O)Nc1ccc(Nc2c3ccccc3nc3ccccc23)c(OC)c1`, the growth inhibition is reported as -1%. `O=S(=O)(c1ccccc1)N1CN2CN(C1)CN(S(=O)(=O)c1ccccc1)C2` showed a growth inhibition of -5%. With `CC1=NN(C(=O)c2ccccc2O)C(=O)/C1=C/c1ccco1` the growth inhibition was 92% (active). In the case of `O=C1C=C(Br)C(=O)c2ccccc21`, the growth inhibition is reported as 99% (active). In the case of `C[N+](C)([O-])CCCNc1c2ccccc2nc2cccc([N+](=O)[O-])c12`, the growth inhibition is reported as 84% (active). For `Cc1cccc2c(NCCCN(C)C)c3c([N+](=O)[O-])ccc(C)c3nc12`, the growth inhibition was 95% (active). Work on `OC1(c2ccccc2)C2CC=CC2C1(c1ccccc1)c1ccccc1` (stereo not drawn) yielded a growth inhibition of 7%. For `C[n+]1c(-c2ccc(/C=N/NC(=O)c3ccc(C(=O)N/N=C/c4ccc(-c5cn6ccccc6[n+]5C)cc4)cc3)cc2)cn2ccccc21`, the growth inhibition was 88% (active). `CCN(CC)CCC(=O)Nc1ccc2sc3ccccc3c(=O)c2n1` showed a growth inhibition of 16%. `O=[N+]([O-])c1ccc2nc(=S)[nH]n2c1` showed a growth inhibition of -3%. In the case of `COc1cc([N+](=O)[O-])c2ncccc2c1Br`, the growth inhibition is reported as 4%. Work on `CC(C)(C)OC(=O)NCCCCC(NC(=O)C(Cc1c[nH]c2ccccc12)NC(=O)OCC1c2ccccc2-c2ccccc21)C(=O)O` (stereo not drawn) (Fmoc-Trp-Lys(Boc)-OH; configuration not given here) yielded a growth inhibition of 1%.

Same assay, conditions: S. cerevisiae wt2 strain growth inhibition; at 100.0 µM; hits give high values
In the case of `CC(C)C(=O)CC(Sc1ccc(N)cc1)c1ccccc1` (stereo not drawn), the growth inhibition is reported as 57%. With `CC(C)OP(=O)(OC(C)C)/C(Cl)=N/Nc1ccc([N+](=O)[O-])cc1` the growth inhibition was 93% (active). In the case of `O=[N+]([O-])c1cc(Cl)ccc1S(=O)(=O)c1ccc(Cl)cc1[N+](=O)[O-]`, the growth inhibition is reported as 84% (active). With `CCCCCCNCCCNc1c2cc(OC)ccc2nc2cccc([N+](=O)[O-])c12` the growth inhibition was 98% (active). In the case of `N#CCC(=O)N/N=C(\c1ccccc1)C(c1ccccc1)C1(O)C(=O)Nc2c(Cl)ccc(Cl)c21` (stereo not drawn), the growth inhibition is reported as 1%. With `CN(C)CCNCCCNc1c2ccccc2nc2cccc([N+](=O)[O-])c12` the growth inhibition was 91% (active). For `CCC[CH2][Ge]([CH2]CCC)([CH2]CCC)[O]C(=O)C(O)c1ccccc1` (stereo not drawn), the growth inhibition was 99% (active). For `COc1ccc(-c2cc(-c3cc(C)cc(Cl)c3O)nc3[nH]c(=S)[nH]c(=S)c23)cc1`, the growth inhibition was 87% (active). Work on `O=[N+]([O-])c1ccc(/C=C\c2ccc3c(c2)OCO3)c([N+](=O)[O-])c1` yielded a growth inhibition of 66%. For `O=C1c2ccccc2N2OC3(N4CCCC4)CCCCC3C12c1ccccc1` (stereo not drawn), the growth inhibition was 88% (active). For `CC(C)OC(=O)NNc1cc(Cl)ccc1Cl`, the growth inhibition was 35%. In the case of `Cc1oc2ccccc2c(=O)c1Cn1nnc2ccccc21`, the growth inhibition is reported as 32%. With `CC1(C)OC(=O)C(=Cc2ccc([N+](=O)[O-])s2)C(=O)O1` the growth inhibition was 71% (active). For `CCN(CC)CCCNc1ccc([N+](=O)[O-])c2nc3ccc(OC)cc3c(NCCCN(CC)CC)c12`, the growth inhibition was 0%. With `COc1cccc(/C=C2\S/C(=N/Nc3nc(-c4ccc([N+](=O)[O-])cc4)cs3)NC2=O)c1O` the growth inhibition was 92% (active). With `OC(Cc1cccc2ccccc12)CN1CCC(c2ccccc2)CC1` (stereo not drawn) the growth inhibition was 97% (active). With `C1=CCN([B-](c2ccccc2)[C+]2CCCCC2)C=C1` the growth inhibition was 98% (active). In the case of `O=[N+]([O-])c1cc[n+]([O-])c(Cl)c1`, the growth inhibition is reported as 99% (active). `CCCNC(=O)OCc1c(COC(=O)NCCC)c(-c2ccc(Cl)c(Cl)c2)n2c1CCC2` showed a growth inhibition of 44%. In the case of `CC1(C)CC(=O)C(C(=O)Nc2cccs2)=C(O)C1`, the growth inhibition is reported as 99% (active). With `O=C(NO)c1coc2ccccc2c1=O` the growth inhibition was 4%. With `COc1ccc(C(C)c2cc3c(cc2OCC(C)=O)OCO3)cc1` (stereo not drawn) the growth inhibition was 75% (active). `CCS(=O)(=O)Nc1ccc(Nc2c3ccccc3nc3ccccc23)c(OC)c1` showed a growth inhibition of 56%. With `O=S(=O)(c1ccccc1)N1CN2CN(C1)CN(S(=O)(=O)c1ccccc1)C2` the growth inhibition was 5%. In the case of `CC1=NN(C(=O)c2ccccc2O)C(=O)/C1=C/c1ccco1`, the growth inhibition is reported as 96% (active). For `O=C1C=C(Br)C(=O)c2ccccc21`, the growth inhibition was 99% (active). In the case of `C[N+](C)([O-])CCCNc1c2ccccc2nc2cccc([N+](=O)[O-])c12`, the growth inhibition is reported as 94% (active). In the case of `Cc1cccc2c(NCCCN(C)C)c3c([N+](=O)[O-])ccc(C)c3nc12`, the growth inhibition is reported as 97% (active). For `OC1(c2ccccc2)C2CC=CC2C1(c1ccccc1)c1ccccc1` (stereo not drawn), the growth inhibition was 54%. With `C[n+]1c(-c2ccc(/C=N/NC(=O)c3ccc(C(=O)N/N=C/c4ccc(-c5cn6ccccc6[n+]5C)cc4)cc3)cc2)cn2ccccc21` the growth inhibition was 82% (active). In the case of `CCN(CC)CCC(=O)Nc1ccc2sc3ccccc3c(=O)c2n1`, the growth inhibition is reported as 12%. In the case of `O=[N+]([O-])c1ccc2nc(=S)[nH]n2c1`, the growth inhibition is reported as 12%. Work on `COc1cc([N+](=O)[O-])c2ncccc2c1Br` yielded a growth inhibition of 9%. Work on `CC(C)(C)OC(=O)NCCCCC(NC(=O)C(Cc1c[nH]c2ccccc12)NC(=O)OCC1c2ccccc2-c2ccccc21)C(=O)O` (stereo not drawn) (Fmoc-Trp-Lys(Boc)-OH; configuration not given here) yielded a growth inhibition of 61%.

Source: PubChem BioAssay (NCI)
